TEAD-YAP inh: TEAD-YAP interaction inhibition | HEK-TIYL cells, TEAD-Gal4/YAP UAS-luciferase luminescence | inhibition, % at 9.12 µM | 640,000 tested, 1.4% active; in the data active means inhibition above about 32%;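 further: 0% = median of test compound wells and 100% = reference inhibitor wells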
MITF primary: human MITF inhibition, primary screen. 650,000 tested, 0.91% active. AlphaScreen MITF homodimerization, bead proximity signal. inhibition, % at 2.6 µM; in the data active means inhibition above about 50%;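 further: 0% = vehicle wells with protein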
GPR151 ag: activates the human receptor GPR151; Q8TDV0; PathHunter beta-arrestin GPR151 cells, luminescence; activation, % at 11.2 µM; 650,000 tested, 1% active; in the data active means activation above about 4.9%;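 further: 0% = median of compound wells and 100% = cells with positive control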
FBW7 act: human FBW7 E3 ligase activation, primary screen; Q969H0; AlphaScreen FBW7–phospho-cyclin E peptide binding, activator screen; normalized activity (activation), % at 26.1 µM; 650,000 tested, 0.13% active; AID 1259310; in the data active means normalized activity above about 1.9%;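 further: purified mutant Fbw7 with reduced substrate affinity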
Target sequence (Q969H0 whole entry, looked up): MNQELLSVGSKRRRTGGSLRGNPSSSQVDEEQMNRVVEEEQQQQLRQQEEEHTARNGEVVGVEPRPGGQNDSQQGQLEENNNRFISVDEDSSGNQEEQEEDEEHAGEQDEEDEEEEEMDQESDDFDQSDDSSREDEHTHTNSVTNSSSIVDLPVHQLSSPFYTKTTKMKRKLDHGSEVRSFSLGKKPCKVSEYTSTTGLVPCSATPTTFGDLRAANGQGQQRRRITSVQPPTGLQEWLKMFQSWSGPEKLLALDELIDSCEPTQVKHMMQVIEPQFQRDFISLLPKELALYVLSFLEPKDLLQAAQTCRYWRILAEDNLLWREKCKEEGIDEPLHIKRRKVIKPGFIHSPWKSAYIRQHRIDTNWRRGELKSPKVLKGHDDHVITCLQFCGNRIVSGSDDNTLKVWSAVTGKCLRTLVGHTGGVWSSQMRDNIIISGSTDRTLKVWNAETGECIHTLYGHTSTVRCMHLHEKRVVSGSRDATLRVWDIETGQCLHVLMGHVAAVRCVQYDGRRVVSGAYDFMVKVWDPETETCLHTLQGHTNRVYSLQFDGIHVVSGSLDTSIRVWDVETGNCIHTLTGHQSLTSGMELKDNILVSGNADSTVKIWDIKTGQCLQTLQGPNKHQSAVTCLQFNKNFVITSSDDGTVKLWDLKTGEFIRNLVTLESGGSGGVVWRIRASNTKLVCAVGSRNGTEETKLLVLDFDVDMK
* = called active by the depositor. An excerpt weighted towards active compounds, which were near 3.5% of everything screened.

SMILES	TEAD-YAP inh	MITF primary	GPR151 ag	FBW7 act
CCOc1ccc2nc(Sc3nc(Nc4ccccc4C)nc(Nc4ccccc4C)n3)sc2c1	-13.2	-6.4	-0.4	-0.1
Cc1ccc(C=Nc2ccccc2C(N)=O)s1	35.9*	4.1	-0.4	-0.2
CN(C)c1ccc(/C=C/CN2CCC(O)CC2)cc1	-8.1	32.2	-0.1	-0.1
COc1ccc(CC(=O)Nc2cccc(-c3nnc(-c4ccccc4)o3)c2)cc1OC	52.8*	23.4	4.8	-0.1
CCCSc1nnc2c(n1)OC(c1ccc(N(CCC)CCC)cc1)Nc1ccccc1-2 (stereo not drawn)	-40.7	0.6	1.9	-0.1
OCC1CCCN1c1nc(NCc2cccnc2)c2ncn(-c3ccsc3)c2n1 (stereo not drawn)	54.4*	-6.3	0.1	-0.3
Cc1oc2cc(OCC(=O)O)ccc2c(=O)c1-c1ccc(Br)cc1	-1.7	-3.3	0.7	-0.1
Cc1ccc(/C=C2\SC(=S)N(CCCC(=O)N3CCOCC3)C2=O)cc1	6.5	13.6	-1.2	0.2
CC1(C)C(=O)NCCN1C(=O)c1ccc(C(=O)c2ccccc2)cc1	38.6*	-15.7	-0.6	0.0
CC(C)C(NC(=O)c1ccccc1)C(=O)OCc1ccccc1 (stereo not drawn)	3.3	14.6	-0.6	0.1
CNC(=O)C1Cc2ccccc2N1S(=O)(=O)c1ccc(NC(C)=O)cc1 (stereo not drawn)	-10.6	6.2	0.7	-0.1
Cc1ccc(-c2c(NC(C)c3ccccc3)c(=O)c2=O)cc1 (stereo not drawn)	44.9*	-0.2	2.4	0.1
CCOC(=O)C(C(=O)OCC)C(C[N+](=O)[O-])c1ccc(OC)cc1 (stereo not drawn)	-2.4	0.6	-1.3	0.1
CCOCCOC(=O)C1=C(C)NC2=C(C(=O)CC(c3cccs3)C2)C1c1ccc(O)c(OCC)c1 (stereo not drawn)	17.0	5.5	0.6	0.0
CCOCCCNc1ncnc2c1cnn2C	1.5	-14.5	-0.2	1.9*
CCOc1ccc(Nc2nc(-c3sc(C)nc3C)cs2)cc1	41.3*	6.0	-0.5	-0.1
CCOc1ccc(C2=NC(c3ccc(Cl)cc3)NC(c3cc(Cl)ccc3O)C2)cc1 (stereo not drawn)	-29.5	-4.0	-0.8	-0.2
N#Cc1c(NC(=O)c2cc([N+](=O)[O-])ccc2Cl)sc2c1CCCC2	48.9*	9.1	1.8	0.1
CCCc1cc(=O)[nH]c(-n2nc(C)cc2NC(=O)c2cccc(Cl)c2)n1	5.6	-1.1	1.4	2.4*
CCCc1[nH]nc2c1C(c1ccc([N+](=O)[O-])c(Cl)c1)C(C#N)=C(N)O2 (stereo not drawn)	4.2	-8.1	1.4	0.0
O=C(N/N=C/c1ccccc1O)c1ccccc1O	37.2*	29.1	2.5	-0.3
CSc1ccc(C2N=C(c3ccccc3)NO2)cc1 (stereo not drawn)	-59.6	1.4	0.2	0.0
CC(C)[C@@H](CO)Nc1ccc2ncc(-c3ccc(N(C)C)cc3)n2n1	-4.1	-8.2	-0.9	-0.5
CCCN1CCc2nc(NC(=O)c3sc4ccccc4c3Cl)sc2C1	33.7*	8.0	-1.3	0.1
O=c1/c(=C/c2ccc(O)c(Cl)c2)sc2nc3ccccc3n12	52.6*	-12.3	-0.6	0.1
SMILES	TEAD-YAP inh	MITF primary	GPR151 ag	FBW7 act
COc1cc(NC(=O)c2ccc(-c3c(C)nn(C)c3C)s2)cc(OC)c1OC	51.3*	12.0	-0.9	0.0
COc1ccc(/C=C2/SC(=N)N(c3cc(C)ccc3C)C2=O)cc1	38.2*	8.5	1.6	0.1
COc1cccc(N2CCN(c3c4c(nc5nncn35)CCC4)CC2)c1	36.7*	6.8	-1.6	0.4
N/N=C(\Cc1ccc2ccccc2n1)c1ccccc1	-53.3	7.5	0.9	0.1
COc1ccc(-c2cc(C(F)(F)F)c3nc(OC(C)C(C)=O)oc3n2)cc1OC (stereo not drawn)	80.8*	-1.2	1.5	0.0
c1cnc(NCC2COc3ccccc3O2)nc1 (stereo not drawn)	-3.5	-11.7	-1.5	0.3
C=CCN1C(=O)S/C(=C/c2c(F)cccc2Cl)C1=O	-65.0	-8.3	1.4	-0.2
COc1ccccc1OCCOCCN1CC(C)OC(C)C1 (stereo not drawn)	-6.5	26.6	-0.6	1.1
OCC1CCCN1c1nc(Nc2ccccc2)c2ncn(-c3ccsc3)c2n1 (stereo not drawn)	36.0*	3.3	-0.7	-0.1
CNCc1ccc(-c2ccc(Br)cc2)o1	-3.1	11.1	-0.2	0.0
CCCCOc1cccc(C(=O)Nc2ccc3c(c2)OCCO3)c1	-20.9	6.5	-0.8	0.4
CCCC(C)C(=O)Nc1ccc(S(=O)(=O)NC(C)=O)cc1 (stereo not drawn)	-7.2	-5.5	0.2	0.1
CC1=NN(c2cccc(C(=O)O)c2)C(=O)/C1=C\c1ccco1	-9.5	64.5*	-1.3	-1.3
CC(C)NCCCOc1ccc2ccccc2c1Br	40.0*	-4.5	-0.9	-0.1
N#CC1=C(N)Oc2c(ccc3cccnc23)C1c1cccc([N+](=O)[O-])c1 (stereo not drawn)	48.6*	8.8	0.8	-0.4
O=C1C=CC(=NS(=O)(=O)c2cccc(C(=O)O)c2)C=C1	-1.7	64.3*	-1.3	-0.2
NC(=O)c1ccccc1NC(=O)c1ncoc1-c1ccccc1C(F)(F)F	49.2*	-0.3	-2.0	0.1
O=c1oc2ccccc2cc1-c1cn(-c2ccccc2F)c(=S)[nH]1	67.6*	-3.5	-1.3	0.0
Cc1cccc(NC(c2cccc(O)c2)c2ccc3ccc(C)nc3c2O)n1 (stereo not drawn)	10.6	16.6	0.0	-0.1
COc1ccc(CN2C(=S)N(C)C(=O)C2CC(=O)Nc2ccc(F)cc2)cc1 (stereo not drawn)	1.4	7.0	1.4	0.1
O=C(CSc1n[nH]c(=O)n1Cc1ccccc1)Nc1ccc(Br)cc1F	34.1*	-0.9	3.1	0.0
COC(=O)C(=O)Nc1nc2ccc(C(=O)c3ccccc3C(=O)OC(C)C)cc2[nH]1	52.0*	-14.4	2.1	-0.1
COc1ccc(-n2nnnc2SCC(=O)N(C(C)C)C(C)C)cc1OC	14.5	5.2	-0.9	0.2
CC1=C(C(=O)O)N2C(=O)[C@@H](NC(=O)[C@H](N)C3=CCC=CC3)C2SC1 (stereo partly drawn)	14.0	11.4	-0.7	0.0
Cc1ccc(C(C)(C)C)c(OCC(=O)Nc2nccs2)c1	50.0*	10.8	-0.9	0.0
SMILES	TEAD-YAP inh	MITF primary	GPR151 ag	FBW7 act
O=C(N/N=C/c1c(O)ccc2ccccc12)c1ccccc1O	75.2*	-31.2	1.0	-0.1
O=C1CCCN1CCCNc1nc(-c2ccc(N3CCOCC3)nc2)nc2c1ncn2-c1ccccc1	47.9*	5.3	1.2	-0.1
Cn1ccc(CC(=O)NCCN2Cc3ccccc3OC(c3ccsc3)C2)c1 (stereo not drawn)	10.4	9.5	2.0	-0.1
COc1ccc2c(c1)CC(C(=O)Nc1ccc(-c3cn[nH]n3)cc1)CO2 (stereo not drawn)	0.4	-16.4	0.6	5.9*
CC(C)(C)c1ccccc1OCC(=O)NN	35.9*	-4.7	0.3	-0.2
CCCCC(=O)NC(c1cccs1)c1ccc2ccccc2c1O (stereo not drawn)	1.1	1.2	0.7	0.8
c1cc(Nc2ccnc(Nc3ccc(N4CCOCC4)cc3)n2)c2ccncc2c1	8.2	-12.1	-0.5	2.6*
CCOc1ccc(-c2nc(-c3ccc([N+](=O)[O-])cc3)no2)cc1OCC	-8.2	-8.7	-1.1	0.0
O=C(Nc1ccc(Cc2ccncc2)cc1)c1ccc([N+](=O)[O-])cc1	7.0	-7.3	0.4	-0.1

Assay outcomes deposited in PubChem BioAssay by The Scripps Research Institute Molecular Screening Center.
